Where “and” joins values, the source holds several entries; their conditions need not be identical. Equal values may be shown once. Results filed as inconclusive are left out. Calls of active or inactive are those of the source. Unless noted, calls follow the shape of the dose curve; as a rule, active = well fitted curve in the direction sought with a large enough effect; inconclusive = small, poorly fitted or top-dose-only effect, or another doubt; inactive = no such curve, though single readings can be large; an effect the other way counts as inactive or inconclusive.
Assays:
[1] = Cell Viability - MRC5 (AID 434; calls by dose curve;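 also: potency is read from the fitted curve at half-maximal effect; potency reflects cytotoxicity seen as loss of intracellular ATP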); conditions: MRC5 lung fibroblast viability, qHTS
Summary of the method: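 AC50 values come from Hill-equation fits of intracellular ATP loss, measured by CellTiter-Glo luminescence. Normal lung fibroblasts (MRC5) had 40 hr compound treatment at 37 C, normalized between DMSO and 100 uM tamoxifen.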

[2] = target: Mitogen-activated protein kinase 10 (Mus musculus) (UniProt Q61831); test: JNK3 AlphaScreen Assay (AID 530; active = well fitted curve in either direction with a large enough effect, not every such curve was filed as active;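 also: kinase came from lysate of stimulated human HepG2 cells; signal reports phosphorylation of biotinylated GST-cJun 1-79 at Ser73 with 10 µM ATP; % is scaled to controls: 0 for no effect and ±100 for the full control effect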); conditions: JNK3 lysate, c-Jun phosphorylation; series mostly up to 57.1 µM
Summary of the method: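 Kinase buffer: 20 mM Tris-HCl pH 7.6, 10 mM MgCl2, 1 mM DTT, 0.1 mM Na3VO4, 0.01% Tween-20; ATP 10 uM. Substrate biotin-GST-cJun(1-79), enzyme from activated HepG2 lysates. Detection by Ser73 phospho-antibody AlphaScreen.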

[3] = Cellular Toxicity (caspase-3) HepG2 (AID 654); conditions: HepG2 caspase-3 activation, luminescence, 0% = DMSO only, 100% = tamoxifen; series mostly up to 92.2 µM;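 also: cells exposed to compound for 16 hours before reading; 0% = DMSO alone and 100% = caspase signal from 100 µM tamoxifen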
Summary of the method: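 Luminescent Caspase-Glo 3/7 readout after 16 hr compound exposure of human hepatocellular carcinoma HepG2 cells at 37 °C; qHTS concentration-response, normalized DMSO = 0%, 100 uM tamoxifen = 100%; AC50 by standard Hill equation.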

[4] = Cellular Toxicity (caspase-3) SHSY5Y (AID 657); conditions: SH-SY5Y caspase-3 activation, DMSO zero, 10 µM staurosporine = 100%; series mostly up to 91.7 µM
Summary of the method: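 SH-SY5Y human neuroblastoma cells, 1500/well, exposed to compound for 16 hours at 37 °C in complete medium. Caspase-3/7 activity read by Caspase-Glo luminescence after 1 hr at room temperature, normalized to DMSO and 10 uM staurosporine; AC50 from Hill fit.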

[5] = Cell Viability - LYMP2-001 (AID 921); conditions: LYMP2-001 lymphoblastoid cell viability; series mostly up to 92.2 µM;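 also: 0% = DMSO only and full inhibition = tetraoctylammonium bromide control wells; nearly all actives have a fitted effect of over 70% in size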
Summary of the method: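 Human lymphoblastoid LYMP2-001 cells, 2500 per well, in complete medium, treated 24 h at 37 C. Viability from cellular ATP by CellTiter-Glo luminescence; AC50 from Hill-equation fits of qHTS concentration-response.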

[6] = Cell Viability - LYMP1-003 - Assay at 24 hr (AID 963); conditions: LYMP1-003 lymphoblastoid cell viability; series mostly up to 92.2 µM;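 also: plate controls were DMSO only for no effect and tetraoctylammonium bromide positive control for full effect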
Summary of the method: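 CellTiter-Glo luminescence (intracellular ATP) read after 24 hr, 37 C compound exposure of 2500 LYMP1-003 human lymphoblastoid cells/well in complete medium; qHTS concentration series; AC50 via standard Hill equation.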

[7] = Cell Viability - LYMP1-003 - Assay at 40 hr (AID 964); conditions: LYMP1-003 lymphoblastoid viability; series mostly up to 92.2 µM; also: % is scaled to controls: 0 for no effect and ±100 for the full control effect; nearly all actives have a fitted effect of over 60% in size
Summary of the method: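 LYMP1-003 lymphoblastoid cells, 2500/well; 5 hr preincubation, 40 hr compound exposure, 37 C; CellTiter-Glo 30 min RT; luminescence; Hill-fit AC50. Positive control tetraoctylammonium bromide.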

[8] = Cell Viability - LYMP2-009 (AID 968); conditions: LYMP2-009 lymphoblastoid cell viability; series mostly up to 92.2 µM;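 also: 0% = DMSO alone and the full-kill end = tetraoctylammonium bromide at 92 µM; nearly all actives have a fitted effect of over 55% in size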
[9] = Cell Viability - LYMP2-021 (AID 974); conditions: LYMP2-021 lymphoblastoid cells viability; series mostly up to 92.2 µM;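 also: compound exposure lasts 24 hours at 37 °C; % is scaled to controls: 0 for no effect and ±100 for the full control effect; nearly all actives have a fitted effect of over 55% in size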
Summary of the method: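 ATP luminescence (CellTiter-Glo, 30 min RT) after 24 h compound exposure at 37 C; 2500 human lymphoblastoid cells/well, 5 h settle beforehand. Cytotoxicity = concentration-dependent ATP drop, AC50 by Hill fit.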

[10] = Cell Viability - LYMP2-006 (AID 978); conditions: LYMP2-006 lymphoblastoid cell viability, qHTS; series mostly up to 92.2 µM;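 also: cells exposed to compound for 24 hours; % is scaled to controls: 0 for no effect and ±100 for the full control effect; nearly all actives have a fitted effect of over 60% in size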
Summary of the method: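 Human lymphoblastoid cells (LYMP2-006), 2500/well in complete medium, were treated with compound for 24 hr at 37 C. Cellular ATP was read by CellTiter-Glo luminescence after 30 min, and AC50 values came from Hill-equation fits of concentration-response data.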

[11] = Cell Viability - LYMP2-008 (AID 980); conditions: LYMP2-008 lymphoblastoid cell viability, qHTS; series mostly up to 92.2 µM; also: % is scaled to controls: 0 for no effect and ±100 for the full control effect; nearly all actives have a fitted effect of over 60% in size
Summary of the method: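 Luminescent ATP read-out (CellTiter-Glo, 30 min RT) after 24 hr compound exposure at 37 C of human lymphoblastoid cells in complete medium. Decrease in ATP taken as cytotoxicity; AC50 derived by standard Hill fit of qHTS concentration-response data.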

[12] = Cell Viability - LYMP2-018 (AID 985); conditions: LYMP2-018 lymphoblastoid cells, viability (qHTS); series mostly up to 92.2 µM;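 also: plate controls were DMSO only for no effect and tetraoctylammonium bromide at 92 µM for full effect; nearly all actives have a fitted effect of over 50% in size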
Summary of the method: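 2500 cells/well; 5 hr 37 C; cmpd 24 hr 37 C, complete medium; CellTiter-Glo 30 min RT; luminescence. Tetraoctylammonium bromide positive control. AC50 via Hill fit.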

[13] = Cell Viability - LYMP1-002 - Assay at 24 hr (AID 993); conditions: LYMP1-002 lymphoblastoid cells viability; series mostly up to 92.2 µM; also: % is scaled to controls: 0 for no effect and ±100 for the full control effect
Summary of the method: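 CellTiter-Glo luminescence (intracellular ATP) after 24 h compound exposure, 37 C, in LYMP1-002 human lymphoblastoid cells; decreased ATP taken as cytotoxicity. AC50 from standard Hill fit of concentration-response curves.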

[14] = qHTS assay for environmental chemicals that activate the Aryl hydrocarbon Receptor (AhR) signaling pathway (AID 651777); conditions: 1A2-DRE human hepatoma cells, luciferase, 24 h; activation: hits give high values; also: % of control where 0% means no effect; nearly all actives have a fitted effect of over 15% in size
Summary of the method: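 Quantitative HTS in stably transfected human liver-derived cells whose luciferase gene sits downstream of the CYP1A2 promoter and dioxin response element. After 24 hr exposure at 37 C, One-Glo luminescence was measured.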

[15] = Cell Viability - Renal Proximal Tubule (AID 545); conditions: renal proximal tubule cells viability; series mostly up to 91.7 µM; also: nearly all actives have a fitted effect of over 40% in size
Summary of the method: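 Rat renal proximal tubule primary cells, 1000/well, exposed to compounds for 40 hr at 37 °C in complete medium; cellular ATP read by CellTiter-Glo luminescence. AC50 from concentration-response fitted with standard Hill equation.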

[16] = Cellular Toxicity (caspase-3) H-4-II-E (AID 663); conditions: H-4-II-E rat hepatoma; Potency: caspase-3 activation; series mostly up to 92.2 µM;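 also: cells exposed to compound for 16 hr before readout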
Summary of the method: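 Caspase 3/7 activation measured by luminescent aminoluciferin substrate cleavage after 16 hr compound treatment of H-4-II-E cells in complete medium. Increase normalized between DMSO (basal) and 100 uM tamoxifen (100%); Hill-equation AC50 from concentration-response.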

[17] = Cellular Toxicity (caspase-3) N2a (AID 665); conditions: N2a cells, luminescence, normalized: DMSO 0%, 10 µM staurosporine 100%; series mostly up to 92.2 µM;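 also: compound exposure lasted 16 h at 37 °C before readout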
Summary of the method: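 Luminescent Caspase-Glo 3/7 readout in N2a mouse neuroblastoma cells after 16 h compound exposure at 37 °C. Signal scaled to DMSO (basal) and 10 uM staurosporine (100%). Concentration-response fitted with Hill equation for AC50.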

[18] = Cellular Toxicity (caspase-3) Renal Proximal Tubule (AID 667); conditions: renal proximal tubule cells; series mostly up to 91.7 µM;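 also: cells exposed to compound for 16 hours at 37 °C before detection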
Summary of the method: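 Freshly isolated primary rat kidney proximal tubule cells, 1000/well, treated 16 hr at 37 °C, then Caspase-Glo 3/7 luminescence after 1 hr. Normalized to DMSO and 10 uM staurosporine; AC50 from Hill fit.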

[19] = MultiTox-Fluor Cytotoxicity Assay - LYMP1-003 - Dead Cells (AID 961); conditions: LYMP1-003 lymphoblastoid cells, dead-cell protease fluorescence; series mostly up to 92.2 µM;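 also: 0% = DMSO and 100% = tetraoctylammonium bromide; nearly all actives have a fitted effect of over 70% in size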
Summary of the method: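 LYMP1-003 human lymphoblastoid cells (2500/well) exposed to compound 16 h at 37 C in complete medium; dead-cell protease read with bis-AAF-R110 fluorescence (Ex/Em 485/520) after 60 min at room temperature. Normalized to DMSO and 15 uM tetraoctylammonium bromide; AC50 from Hill fit.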

[20] = qHTS assay for small molecule activators of the human pregnane X receptor (PXR) signaling pathway (AID 720659; call rule not given here; also: 0% is about no effect); conditions: DPX-2 HepG2 CYP3A4-luciferase, 24 h; series mostly up to 92.3 µM

C[N+](=O)[O-]
inactive: Potency [1] > 92 µM | Potency [2] | outcome [3] | outcome [4] | Potency [5] | outcome [6] | Potency [7] | Potency [8] | Potency [9] | Potency [10] | Potency [11] | Potency [12] | Potency [13] | activation [14] 0.25%

Clc1cccc(Cl)c1
inactive: Potency [1] > 92 µM | Potency [2] | outcome [15] | outcome [3] | outcome [4] | Potency [16] | outcome [17] | outcome [18] | Potency [5] | Potency [19] | Potency [7] | Potency [8] | Potency [9] | Potency [10] | Potency [11] | Potency [12] | Potency [13] | activation [14] -1.27% | outcome [20]

COP(=S)(OC)SCn1nnc2ccccc2c1=O
inactive: Potency [2] | outcome [15] | outcome [3] | outcome [4] | Potency [16] | outcome [18] | Potency [5] | Potency [7] | Potency [8] | Potency [9] | Potency [10] | Potency [11] | Potency [12] | activation [14] 2.58% and 5.04%

CC(=O)NNc1ccccc1
inactive: Potency [2] | outcome [15] | outcome [3] | outcome [4] | Potency [16] | outcome [17] | outcome [18] | Potency [5] | Potency [19] | Potency [7] | Potency [8] | Potency [9] | Potency [10] | activation [14] 2.76% | outcome [20]

CCOP(=O)(OCC)OCC
inactive: Potency [1] > 92 µM | Potency [2] | outcome [3] | outcome [4] | outcome [18] | Potency [5] | Potency [19] | outcome [6] | Potency [7] | Potency [8] | Potency [10] | Potency [11] | Potency [12] | Potency [13] | activation [14] -0.171% and -0.669% | outcome [20]

Cc1ccc(N)cc1Cl
inactive: Potency [1] > 92 µM | Potency [2] | outcome [15] | outcome [3] | outcome [4] | outcome [17] | outcome [18] | Potency [5] | Potency [19] | outcome [6] | Potency [8] | Potency [10] | Potency [11] | Potency [12] | Potency [13] | outcome [20]

CCCC[N+](=O)[O-]
inactive: Potency [1] > 92 µM | Potency [2] | outcome [15] | outcome [3] | outcome [4] | Potency [16] | outcome [17] | outcome [18] | Potency [5] | Potency [19] | outcome [6] | Potency [7] | Potency [8] | Potency [9] | Potency [10] | Potency [11] | Potency [12] | Potency [13] | activation [14] 0.218% | outcome [20]
